Screens deposited in PubChem by several laboratories.
Cdc25B inh: inhibitors of human Cdc25B phosphatase; P30305; recombinant Cdc25B, OMFP fluorescence Ex485/Em525; inhibition, %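 (compounds tested at 10 µM final in the well)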; hit rate 0.1% among 65,000; AID 368; in the data active = inhibition above about 50%
PLAP activator: activates human placental alkaline phosphatase; purified PLAP enzyme, luminescent substrate read-out; hits give high values; activation fold at 20 µM; AID 696; P05187; hit rate 1.2% among 96,000; in the data active = activation fold above about 2
HePTP inh: inhibitors of human HePTP phosphatase | AID 521 | P35236 | recombinant HePTP phosphatase activity, OD absorbance | hit rate 0.64% among 110,000 | inhibition, % at 20 µM; in the data active = inhibition above about 50%; inconclusive = no clear call, values can overlap the other calls;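 also: plate controls were vehicle for no effect and reference inhibitor for full effect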
BAP1 inh: human BAP1 deubiquitinase inhibition. Q92560. recombinant BAP1, Ub-AMC hydrolysis fluorescence kinetic; hits give low values. calls only at 20 µM. hit rate 0.48% among 72,000. AID 436;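 active = activity remaining at or below 50% of control, provided the compound also passes the data quality filters; inactive = the rest, including low values that fail the filters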;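 also: 100% = DMSO wells rate and 0% = substrate alone blank rate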
MKP-1 inh: human dual specificity phosphatase 1 inhibition; recombinant MKP-1, OMFP hydrolysis fluorescence; hit rate 0.15% among 65,000; P28562; inhibition, %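 (compounds tested at a single concentration somewhere between 10 and 100 µM)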;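 active = inhibition above about 50%, limit read from the data; inconclusive = inhibition over screen mean plus 3 SD, below that limit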;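 also: 0% = DMSO max control wells and 100% = wells with enzyme stopped by NaOH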
Target sequence (P28562 whole entry, looked up): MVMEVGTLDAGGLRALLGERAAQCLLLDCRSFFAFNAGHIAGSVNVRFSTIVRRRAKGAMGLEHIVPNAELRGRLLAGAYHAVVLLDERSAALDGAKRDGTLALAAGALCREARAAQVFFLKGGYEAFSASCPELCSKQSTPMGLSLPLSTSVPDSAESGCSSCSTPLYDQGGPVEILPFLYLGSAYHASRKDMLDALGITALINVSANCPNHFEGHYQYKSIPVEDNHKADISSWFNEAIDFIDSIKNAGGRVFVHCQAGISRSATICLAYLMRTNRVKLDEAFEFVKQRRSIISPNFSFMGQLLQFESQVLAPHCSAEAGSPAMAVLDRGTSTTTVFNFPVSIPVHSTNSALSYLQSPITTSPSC
Numbers without * were called inactive; i = inactive; ? = inconclusive; · = no result given; + = active, no number. Rows were chosen to be rich in hits. Some 1.4% of all compounds tested hit in one or more screens of this group.

SMILES	Cdc25B inh	PLAP activator	HePTP inh	BAP1 inh	MKP-1 inh
COc1ccc(N/C(N)=N/c2nc(CSc3ccc(Cl)cc3)cc(=O)[nH]2)cc1	·	2*	·	·	·
COC(=O)c1sc(NC(=O)CCc2ccccc2)c(C(=O)OC)c1C	·	·	104.0*	·	·
COc1cc(O)cc(Br)c1/C=N/Nc1nc2ccccc2s1	·	·	8.4	·	·
CC(O)Cn1c(=N)n(C)c2ccccc21 (stereo unspecified)	·	·	·	i	·
CCn1c(SCC(=O)Nc2ccc3c(c2)OCCO3)nnc1-c1ccco1	-4.7	0.8	7.1	i	3.5
O=C(Nc1ncccc1O)c1cccc(S(=O)(=O)N2CCc3ccccc32)c1	6.4	2.5*	6.6	i	0.0
O=C(O)c1ccc(-c2ccc(/C=C3\SC(=S)N(c4ccc([N+](=O)[O-])cc4)C3=O)o2)cc1	·	·	102.6*	·	·
Cc1ccc(C(=O)CSC2=NC(N)=C(C#N)C3(CCCCC3)C2C(N)=O)cc1 (stereo unspecified)	1.7	1.3	2.8	i	0.4
COc1ccc(N2C(=O)NC(=O)/C(=C/c3ccc(-c4ccc(F)cc4)o3)C2=O)cc1	·	·	-4.4	·	·
Cc1cc(NC(c2cccnc2)c2ccc3cccnc3c2O)no1 (stereo unspecified)	4.3	2.4*	8.6	i	-8.7
[O-]/[N+](=C\c1ccncc1)c1ccc(Br)cc1	-21.0	·	-5.9	·	56.6*
O=C(NCc1ccc2c(c1)OCO2)C1CCN(Cc2cnn(-c3ccccc3)c2-n2cccc2)CC1	-9.9	2.5*	-1.5	i	17.1
O=C(O)CCN1C(=O)/C(=C/c2ccc(-c3ccc(Cl)cc3)o2)SC1=S	·	·	102.4*	·	·
CC(=O)N(Cc1ccc2c(c1)OCO2)C1CC(=O)N(c2cccc(Cl)c2)C1=O (stereo unspecified)	·	·	-12.8	·	·
CSc1ncc(Cl)c(C(=O)Nc2nnc(SC/C=C/c3ccccc3)s2)n1	·	2.3*	·	·	·
CCc1ccc(-n2c(C)cc(/C=N\NC(=O)c3ccco3)c2C)cc1	·	·	6.9	·	·
CCC(=O)N1CCc2cc(S(=O)(=O)NC(Cc3ccccc3)C(=O)NC3CCCCC3C)ccc21 (stereo unspecified)	·	2.3*	·	·	·
CCS(=O)(=O)N1Cc2ccccc2CC1C(=O)Nc1nc2ccccc2[nH]1 (stereo unspecified)	2.6	2.4*	3.7	i	-11.4
C/C(=N\N=C\c1cccnc1)C1C(=O)c2ccccc2C1=O	·	·	-2.9	·	·
COc1ccc(-c2cnn(-c3ccccc3)c2N)cc1OC	2.3	1	1.3	i	8.7
COCCCNC(=S)NNC(=S)Nc1ccc(F)cc1F	·	2.7*	·	·	·
CCN1CCN(Cc2cccc(Oc3ccc(Cl)cc3)c2)CC1	·	1.7	·	·	·
O=C(NCc1ccco1)c1cc(-c2ccco2)nc2ccccc12	·	·	103.3*	·	·
O=C1NC(=O)N(c2ccccc2)C(=O)C1C(c1ccccc1)c1ccccc1 (stereo unspecified)	·	·	3.2	·	·
O=C(c1cc(-c2cccs2)nc2ccccc12)N1CCN(c2ccccc2)CC1	·	·	0.5	·	·
SMILES	Cdc25B inh	PLAP activator	HePTP inh	BAP1 inh	MKP-1 inh
Cn1c(Cc2cccs2)nnc1SCc1nc2ccccc2[nH]1	-0.4	2*	-7.3	i	6.5
CCCC(=O)C1C(=O)CC(C)(C)C1C(=O)OC (stereo unspecified)	·	·	7.3	·	·
O=C(Nc1ccc2c(c1)OCO2)C(c1ccccc1)N1CCCCC1 (stereo unspecified)	5.2	0.9	5.5	i	9.3
CC(=Nc1ccccc1C(F)(F)F)C1=C(O)c2ccccc2C1=O	·	·	0.5	·	·
CCCCCCCCCCCCCCCCOCC(COCC(F)(F)F)OP(=O)(O)OCO (stereo unspecified)	·	·	·	+	·
CC1CCCN(C(C(=O)Nc2ccc3c(c2)OCO3)c2ccccc2)C1 (stereo unspecified)	4.1	2*	7.7	i	2.0
O=C1NC(=S)S/C1=C\c1ccccc1[N+](=O)[O-]	·	·	93.3*	·	·
O=C1NC(=S)N/C1=C/c1ccc(-c2cccc(Cl)c2Cl)o1	·	·	13.4	·	·
O=c1oc2c(CN3CCCCC3)c(O)ccc2cc1-c1nc2ccccc2[nH]1	2.0	2.2*	0.4	i	-14.8
Nc1c(C(=O)NCc2ccc(F)cc2)c2nc3ccccc3nc2n1CCCN1CCOCC1	·	2*	·	·	·
Cc1ccc2oc(=O)c3cnn(CC(=O)NC4CCN(Cc5ccccc5)CC4)c3c2c1	-6.7	1.6	2.6	i	9.6
O=C(O)CCN1C(=O)/C(=C\C(Cl)=C/c2ccc([N+](=O)[O-])cc2)SC1=S	·	·	102.4*	·	·
CC(=O)N(C)c1ccc(NC(=O)c2ccccc2I)cc1	·	·	-2.4	·	·
Cc1c(C(=O)Nc2ccc(Cl)cc2)c2ccccn2c1C(=O)c1ccc(F)cc1	·	0.9	·	·	·
COc1ccc(-c2[nH]ncc2-c2ccc(Cl)cc2)c(O)c1	11.6	2*	0.3	i	38.5
Nc1c(S(=O)(=O)O)cc(Nc2ccc(Nc3nc(Cl)nc(Nc4ccc(S(=O)(=O)O)cc4)n3)c(S(=O)(=O)O)c2)c2c1C(=O)c1ccccc1C2=O	·	·	·	+	·
CCOC(=O)c1ccc(N2C(=O)c3n[nH]c(C)c3C2c2ccccn2)cc1 (stereo unspecified)	-0.1	2.5*	7.5	i	4.9
COc1ccc(N2C(=O)CC(N(CCc3ccc(OC)c(OC)c3)C(C)=O)C2=O)cc1 (stereo unspecified)	·	·	-0.5	·	·
CC1=NN(c2ccc(S(N)(=O)=O)cc2)C(=O)/C1=C/c1ccc(-c2ccc(Cl)cc2Cl)o1	·	·	0.3	·	·
O=C(Nc1ccccc1Cl)C1CCN(Cc2cnn(-c3ccccc3)c2-n2cccc2)CC1	·	2*	·	·	·
Cc1ccccc1C1=N/C(=C\c2ccc(Br)o2)C(=O)O1	·	·	59.5*	·	·
O=C1N=C(N=Nc2c(O)[nH]c3ccccc23)S/C1=C/c1ccc(Br)cc1	·	·	103.4*	·	·
COc1ccc(C2C(C#N)=C(N)Oc3n[nH]c(C)c32)cc1Cn1nnc2ccccc21 (stereo unspecified)	-4.8	2*	9.8	i	21.7
CCN1CCN(c2nc3ccccc3nc2C(C#N)S(=O)(=O)c2ccc(C)cc2)CC1 (stereo unspecified)	·	1.5	·	·	·
Cc1ccc(C(=O)c2cn[nH]c2-c2cc(Cl)ccc2O)cc1	-6.0	2.3*	·	·	6.9
SMILES	Cdc25B inh	PLAP activator	HePTP inh	BAP1 inh	MKP-1 inh
NC(=O)c1ccccc1NC(=O)c1ccccc1[N+](=O)[O-]	·	·	3.7	·	·
O=C(NNC(=O)c1ccc(SCC2CCCO2)c([N+](=O)[O-])c1)c1ccc(Cl)c([N+](=O)[O-])c1 (stereo unspecified)	·	2.4*	·	·	·
CCC1(C)CC(CC(=O)O)(c2ccccc2OC)CCO1 (stereo unspecified)	-16.4	1.1	4.8	i	8.4
Cc1nn(C(C)C(=O)N2CCCCC2)c(=O)c2c1sc1ccccc12 (stereo unspecified)	-8.0	1	-3.1	i	67.0*
CCN1CCN(Cc2cccc(Oc3ccccc3)c2)CC1	·	2.2*	·	·	·
CCOC(=O)c1ccc(-n2c(=O)[nH]c3ccccc3c2=O)cc1	16.2	2*	0.0	i	-14.7
O=C(Nc1cccc2c1C(=O)c1ccccc1C2=O)c1ccc(S(=O)(=O)N2CCCCC2)cc1	·	·	6.7	·	·
CCc1ccc2[nH]c(=O)c(CN(Cc3ccc4c(c3)OCO4)Cc3nnnn3C3CCCC3)cc2c1	-21.9	1.5	1.0	·	32.7
Cc1c(N(C(=O)c2ccc(F)cc2)C(C)C)c(=O)n(-c2ccccc2)n1C	·	·	-13.6	·	·
Cn1c(=O)oc2cc(S(=O)(=O)NCCC(=O)NC3CCCc4ccccc43)ccc21 (stereo unspecified)	-3.1	1	8.4	i	7.0
CCOc1cccc(=[O+]CC)c2c(C)oc(C)c12	·	·	101.9*	·	·
COc1ccc2cc(CN(Cc3ccco3)Cc3nnnn3C3CCCCC3)c(=O)[nH]c2c1	-6.6	1.5	11.3	i	?
